Source: the supplement of paper PMC10849652
The full data set covers some 8,800 targets. This sample favours those with a hit. About 0.5% of all pairs of compound and target were hits.

How the values were obtained:
Test in all cases: log2 fold change, soluble protein after heating vs DMSO (PISA); higher = thermal stabilisation; K562 lysate, 10 uM; active = over 0.2 and 3.5 SD of the protein, either way, in both replicates (recomputed)
lapatinib = compound: CS(=O)(=O)CCNCc1ccc(-c2ccc3ncnc(Nc4ccc(OCc5cccc(F)c5)c(Cl)c4)c3c2)o1 [lapatinib]
Outline: (§1)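 Soluble protein was defined as the supernatant remaining after 21,000xg for 90 min, following pooling of heated aliquots and adjustment to 0.5% NP-40 at 4°C. Before that, crude K562 extract at 1 mg/mL protein in PBS pH 7.4 with 1 mM MgCl2 was treated with 10 μM compound for 30 min and heated for 3 min across 48°C-58°C. Quantification used TMTpro 16plex LC-MS/MS with channel sums equalised, and values are log-two fold changes in thermal stability relative to solvent controls from duplicates.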

pictilisib = compound: CS(=O)(=O)N1CCN(Cc2cc3nc(-c4cccc5[nH]ncc45)nc(N4CCOCC4)c3s2)CC1 [pictilisib]
Outline: as §1

crizotinib = compound: C[C@@H](Oc1cc(-c2cnn(C3CCNCC3)c2)cnc1N)c1c(Cl)ccc(F)c1Cl [crizotinib]
Outline: as §1

[1] = compound: C[C@H](C1=CC=C(C=C1)C(=O)NC2=C3C=CNC3=NC=C2)N
Outline: as §1

duvelisib = compound: C[C@H](Nc1ncnc2nc[nH]c12)c1cc2cccc(Cl)c2c(=O)n1-c1ccccc1 [duvelisib]
Outline: as §1

gandotinib = compound: Cc1cc(Nc2cc(CN3CCOCC3)c3nc(C)c(Cc4ccc(Cl)cc4F)n3n2)n[nH]1 [gandotinib]
Outline: as §1

tozasertib = compound: Cc1cc(Nc2cc(N3CCN(C)CC3)nc(Sc3ccc(NC(=O)C4CC4)cc3)n2)n[nH]1 [tozasertib]
Outline: as §1

doramapimod = compound: Cc1ccc(-n2nc(C(C)(C)C)cc2NC(=O)Nc2ccc(OCCN3CCOCC3)c3ccccc23)cc1 [doramapimod]
Outline: as §1

bafetinib = compound: Cc1ccc(NC(=O)c2ccc(CN3CC[C@H](N(C)C)C3)c(C(F)(F)F)c2)cc1Nc1nccc(-c2cncnc2)n1 [bafetinib]
Outline: as §1

[2] = compound: Cc1cccc(CC(=O)N2CCc3c2ccc(-c2cn(C)c4ncnc(N)c24)c3F)n1
Outline: as §1

Measured: log2 fold change

TDRKH (UniProt Q9Y2W6)
inactive: lapatinib -0.069 | pictilisib -0.036 | crizotinib -0.083 | [1] -0.061 | duvelisib -0.028 | gandotinib 0.062 | tozasertib 0.081 | doramapimod -0.043 | bafetinib 0.02 | [2] 0.074

UBE3C (UniProt Q15386)
inactive: lapatinib -0.004 | pictilisib -0.029 | crizotinib -0.055 | [1] -0.039 | duvelisib 0.007 | gandotinib -0.075 | tozasertib 0 | doramapimod 0.038 | bafetinib -0.036 | [2] 0.021

TRMT10A (UniProt Q8TBZ6)
inactive: lapatinib 0.042 | pictilisib 0.083 | crizotinib 0.031 | [1] -0.041 | duvelisib 0.001 | gandotinib 0.02 | tozasertib -0.047 | doramapimod 0.001 | bafetinib 0.012 | [2] 0.059

TXNRD2 (UniProt Q9NNW7)
Sequence of UniProt Q9NNW7 (Q9NNW7 whole entry, looked up): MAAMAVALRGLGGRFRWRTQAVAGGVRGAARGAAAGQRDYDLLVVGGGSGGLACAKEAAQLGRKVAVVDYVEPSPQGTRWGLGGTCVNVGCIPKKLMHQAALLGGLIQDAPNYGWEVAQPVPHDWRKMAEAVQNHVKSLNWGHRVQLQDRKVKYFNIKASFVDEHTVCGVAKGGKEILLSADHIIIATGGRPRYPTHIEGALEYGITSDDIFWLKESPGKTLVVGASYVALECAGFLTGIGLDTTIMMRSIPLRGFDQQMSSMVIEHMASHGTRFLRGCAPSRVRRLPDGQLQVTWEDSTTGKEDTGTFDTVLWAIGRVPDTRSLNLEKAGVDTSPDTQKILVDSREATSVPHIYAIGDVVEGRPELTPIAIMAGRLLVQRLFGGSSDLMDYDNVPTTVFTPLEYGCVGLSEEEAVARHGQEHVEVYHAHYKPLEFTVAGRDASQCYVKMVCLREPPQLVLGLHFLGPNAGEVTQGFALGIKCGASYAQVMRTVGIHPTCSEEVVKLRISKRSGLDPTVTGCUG
inactive: lapatinib 0 | pictilisib -0.017 | crizotinib 0.003 | [1] -0.046 | duvelisib 0.084 | gandotinib 0.059 | tozasertib -0.042 | doramapimod -0.066 | bafetinib 0.041 | [2] 0.034

TRIM33 (UniProt H0Y612)
inactive: lapatinib -0.078 | pictilisib 0.044 | crizotinib 0.004 | [1] -0.093 | duvelisib 0.012 | gandotinib 0.019 | tozasertib 0.07 | doramapimod 0.001 | bafetinib -0.077 | [2] 0.039

TRMT2A (UniProt Q8IZ69)
inactive: lapatinib -0.01 | pictilisib -0.057 | crizotinib -0.017 | [1] -0.002 | duvelisib -0.036 | gandotinib -0.03 | tozasertib 0.001 | doramapimod -0.002 | bafetinib -0.016 | [2] 0.009

TTL (UniProt Q8NG68)
active: duvelisib 0.356
inactive: lapatinib -0.015 | pictilisib -0.057 | crizotinib -0.067 | [1] 0.096 | gandotinib -0.033 | tozasertib -0.112 | doramapimod -0.011 | bafetinib -0.091 | [2] -0.048

TUBGCP3 (UniProt Q96CW5)
inactive: lapatinib -0.017 | pictilisib 0.012 | crizotinib -0.055 | [1] -0.012 | duvelisib 0.036 | gandotinib -0.054 | tozasertib 0.027 | doramapimod 0.014 | bafetinib -0.057 | [2] 0.013

TUBA4A (UniProt P68366)
inactive: lapatinib -0.02 | pictilisib 0.012 | crizotinib -0.048 | [1] -0.066 | duvelisib 0.034 | gandotinib 0.121 | tozasertib 0.011 | doramapimod 0.045 | bafetinib -0.028 | [2] 0.035

THADA (UniProt Q6YHU6)
inactive: lapatinib -0.042 | pictilisib -0.06 | crizotinib -0.073 | [1] -0.041 | duvelisib -0.02 | gandotinib -0.064 | tozasertib -0.003 | doramapimod -0.002 | bafetinib -0.041 | [2] 0.086

TEX30 (UniProt Q5JUR7)
Sequence of UniProt Q5JUR7 (Q5JUR7 whole entry, looked up): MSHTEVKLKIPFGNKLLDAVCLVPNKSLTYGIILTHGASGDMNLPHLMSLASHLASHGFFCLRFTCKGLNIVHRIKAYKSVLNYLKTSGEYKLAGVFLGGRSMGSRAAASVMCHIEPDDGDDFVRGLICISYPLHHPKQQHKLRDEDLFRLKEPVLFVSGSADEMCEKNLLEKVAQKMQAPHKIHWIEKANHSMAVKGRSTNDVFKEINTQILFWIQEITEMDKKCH
active: [1] -0.517
inactive: lapatinib -0.07 | pictilisib -0.122 | crizotinib -0.035 | duvelisib 0.102 | gandotinib 0.007 | tozasertib -0.003 | doramapimod 0.036 | bafetinib 0.066 | [2] 0.069

TUBA1B (UniProt P68363)
inactive: lapatinib 0.004 | pictilisib 0.001 | crizotinib -0.039 | [1] -0.015 | duvelisib -0.011 | gandotinib 0.022 | tozasertib -0.011 | doramapimod 0.023 | bafetinib -0.025 | [2] 0.002

THAP9 (UniProt Q9H5L6)
inactive: lapatinib -0.035 | pictilisib -0.154 | crizotinib -0.203 | duvelisib 0.012 | gandotinib 0.429 | tozasertib -0.045 | doramapimod 0.009 | bafetinib -0.007 | [2] 0.323
active: [1] -0.675

TTK (UniProt P33981)
inactive: lapatinib 0.061 | pictilisib 0.142 | crizotinib -0.008 | [1] 0 | duvelisib -0.031 | gandotinib 0.058 | tozasertib -0.054 | doramapimod 0.143 | bafetinib -0.068 | [2] 0.024

TMEM199 (UniProt Q8N511)
Sequence of UniProt Q8N511 (Q8N511 whole entry, looked up): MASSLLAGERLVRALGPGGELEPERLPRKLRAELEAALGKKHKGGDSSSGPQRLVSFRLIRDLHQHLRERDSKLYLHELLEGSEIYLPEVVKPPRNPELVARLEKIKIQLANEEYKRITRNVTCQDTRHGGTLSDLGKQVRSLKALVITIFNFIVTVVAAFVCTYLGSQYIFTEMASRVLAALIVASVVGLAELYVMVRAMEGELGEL
inactive: lapatinib -0.034 | pictilisib -0.035 | crizotinib 0.062 | [1] -0.053 | duvelisib 0.051 | gandotinib 0.016 | tozasertib 0.074 | doramapimod -0.068 | bafetinib -0.016 | [2] 0.099

TJP1 isoform 2 (UniProt Q07157)
inactive: lapatinib -0.015 | pictilisib -0.028 | crizotinib 0.016 | [1] -0.065 | duvelisib -0.014 | gandotinib 0.075 | tozasertib -0.002 | doramapimod 0.014 | bafetinib -0.062 | [2] 0.111

TOE1 (UniProt Q96GM8)
inactive: lapatinib 0.002 | pictilisib -0.057 | crizotinib 0.003 | [1] -0.023 | duvelisib 0.052 | gandotinib -0.016 | tozasertib 0.059 | doramapimod -0.04 | bafetinib 0.047 | [2] 0.059

TUBGCP4 (UniProt Q9UGJ1)
Sequence of UniProt Q9UGJ1 (Q9UGJ1 whole entry, looked up): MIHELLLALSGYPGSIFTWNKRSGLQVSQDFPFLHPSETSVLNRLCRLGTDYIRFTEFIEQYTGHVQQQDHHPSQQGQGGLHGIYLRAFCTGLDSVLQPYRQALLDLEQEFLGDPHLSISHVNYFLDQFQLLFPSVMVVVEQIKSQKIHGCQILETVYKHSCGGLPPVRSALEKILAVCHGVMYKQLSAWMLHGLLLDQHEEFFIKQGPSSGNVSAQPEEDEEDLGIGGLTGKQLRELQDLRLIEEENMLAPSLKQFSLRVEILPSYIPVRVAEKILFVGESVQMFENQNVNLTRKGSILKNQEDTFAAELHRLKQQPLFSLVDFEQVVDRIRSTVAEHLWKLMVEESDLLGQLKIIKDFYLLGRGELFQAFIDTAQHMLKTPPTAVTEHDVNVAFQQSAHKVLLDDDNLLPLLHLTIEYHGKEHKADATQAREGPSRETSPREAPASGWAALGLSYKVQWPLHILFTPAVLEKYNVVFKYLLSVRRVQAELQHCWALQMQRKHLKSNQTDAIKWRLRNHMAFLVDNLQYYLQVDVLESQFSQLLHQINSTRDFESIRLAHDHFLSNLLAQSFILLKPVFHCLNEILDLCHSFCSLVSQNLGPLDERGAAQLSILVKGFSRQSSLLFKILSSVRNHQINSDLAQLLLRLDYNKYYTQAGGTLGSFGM
inactive: lapatinib -0.022 | pictilisib 0.011 | crizotinib -0.012 | [1] -0.007 | duvelisib 0.03 | gandotinib -0.125 | tozasertib -0.022 | doramapimod -0.041 | bafetinib -0.076 | [2] 0.019

TRNAU1AP (UniProt Q9NX07)
Sequence of UniProt Q9NX07 (Q9NX07 whole entry, looked up): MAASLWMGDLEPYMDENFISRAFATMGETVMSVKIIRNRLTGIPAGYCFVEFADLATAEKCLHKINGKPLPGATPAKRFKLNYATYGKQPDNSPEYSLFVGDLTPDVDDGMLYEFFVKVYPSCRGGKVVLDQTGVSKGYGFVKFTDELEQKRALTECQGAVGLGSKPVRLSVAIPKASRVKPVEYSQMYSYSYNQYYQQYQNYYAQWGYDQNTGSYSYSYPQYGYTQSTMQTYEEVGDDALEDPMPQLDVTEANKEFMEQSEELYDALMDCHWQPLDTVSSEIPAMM
inactive: lapatinib 0 | pictilisib -0.091 | crizotinib -0.019 | [1] -0.221 | duvelisib -0.058 | gandotinib 0.042 | tozasertib -0.018 | doramapimod 0.031 | bafetinib -0.001 | [2] 0.061

TRADD (UniProt Q15628)
inactive: lapatinib -0.015 | pictilisib -0.011 | crizotinib -0.003 | [1] -0.022 | duvelisib -0.081 | gandotinib -0.03 | tozasertib -0.011 | doramapimod -0.022 | bafetinib -0.034 | [2] 0.035

TBCE (UniProt Q15813)
inactive: lapatinib -0.019 | pictilisib -0.039 | crizotinib -0.042 | [1] -0.002 | duvelisib 0.025 | gandotinib -0.034 | tozasertib -0.004 | doramapimod 0.001 | bafetinib 0.033 | [2] 0.039

TOX4 (UniProt O94842)
Sequence of UniProt O94842 (O94842 whole entry, looked up): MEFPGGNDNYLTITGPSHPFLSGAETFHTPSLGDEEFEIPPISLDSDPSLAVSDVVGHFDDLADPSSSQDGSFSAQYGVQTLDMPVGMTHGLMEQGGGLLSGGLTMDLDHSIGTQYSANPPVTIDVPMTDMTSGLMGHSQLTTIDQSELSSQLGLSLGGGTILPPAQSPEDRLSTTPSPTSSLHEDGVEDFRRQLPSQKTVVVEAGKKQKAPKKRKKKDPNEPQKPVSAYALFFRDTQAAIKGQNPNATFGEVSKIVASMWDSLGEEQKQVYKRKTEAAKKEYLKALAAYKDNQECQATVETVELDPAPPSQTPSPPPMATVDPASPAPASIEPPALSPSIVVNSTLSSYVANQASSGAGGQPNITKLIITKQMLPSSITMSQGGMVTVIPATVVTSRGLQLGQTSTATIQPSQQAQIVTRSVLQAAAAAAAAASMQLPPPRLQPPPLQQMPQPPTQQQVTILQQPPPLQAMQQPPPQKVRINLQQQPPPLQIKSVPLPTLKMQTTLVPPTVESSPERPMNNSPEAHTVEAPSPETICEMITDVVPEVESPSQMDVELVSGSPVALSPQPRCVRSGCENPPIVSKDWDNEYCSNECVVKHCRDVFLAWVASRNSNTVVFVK
active: [1] -0.259 | gandotinib 0.231
inactive: lapatinib 0.058 | pictilisib 0.025 | crizotinib -0.068 | duvelisib 0.06 | tozasertib -0.094 | doramapimod 0.041 | bafetinib -0.043 | [2] 0.189

UBAP2 (UniProt Q5T6F2)
Sequence of UniProt Q5T6F2 (Q5T6F2 whole entry, looked up): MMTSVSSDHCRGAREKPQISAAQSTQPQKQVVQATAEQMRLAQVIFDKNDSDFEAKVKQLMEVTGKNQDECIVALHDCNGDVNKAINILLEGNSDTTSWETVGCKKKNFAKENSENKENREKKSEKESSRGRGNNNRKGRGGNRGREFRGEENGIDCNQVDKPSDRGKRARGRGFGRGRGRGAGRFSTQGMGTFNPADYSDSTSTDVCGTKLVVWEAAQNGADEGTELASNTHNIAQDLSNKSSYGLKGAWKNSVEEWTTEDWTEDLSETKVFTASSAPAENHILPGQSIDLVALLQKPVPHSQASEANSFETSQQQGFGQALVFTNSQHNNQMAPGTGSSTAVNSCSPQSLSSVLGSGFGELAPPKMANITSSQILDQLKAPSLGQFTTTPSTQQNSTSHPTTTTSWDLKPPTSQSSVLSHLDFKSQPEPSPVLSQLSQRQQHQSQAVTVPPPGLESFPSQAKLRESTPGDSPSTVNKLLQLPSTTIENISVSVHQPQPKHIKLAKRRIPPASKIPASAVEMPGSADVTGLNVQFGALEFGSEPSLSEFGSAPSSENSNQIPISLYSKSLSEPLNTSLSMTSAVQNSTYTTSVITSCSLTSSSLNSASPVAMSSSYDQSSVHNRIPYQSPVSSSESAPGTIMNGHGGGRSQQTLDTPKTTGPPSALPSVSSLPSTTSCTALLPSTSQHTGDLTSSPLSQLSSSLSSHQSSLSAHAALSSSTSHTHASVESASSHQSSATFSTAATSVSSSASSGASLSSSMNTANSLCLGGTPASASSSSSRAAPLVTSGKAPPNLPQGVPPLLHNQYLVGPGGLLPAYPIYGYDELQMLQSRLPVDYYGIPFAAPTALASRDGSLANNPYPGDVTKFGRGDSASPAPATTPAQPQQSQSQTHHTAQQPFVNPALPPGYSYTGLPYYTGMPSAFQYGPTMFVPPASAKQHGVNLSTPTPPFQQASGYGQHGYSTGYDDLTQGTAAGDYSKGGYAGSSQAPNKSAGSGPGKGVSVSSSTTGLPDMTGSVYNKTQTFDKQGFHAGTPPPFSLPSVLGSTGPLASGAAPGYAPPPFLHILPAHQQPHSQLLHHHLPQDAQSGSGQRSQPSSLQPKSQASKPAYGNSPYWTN
inactive: lapatinib -0.04 | pictilisib -0.079 | crizotinib 0.091 | [1] -0.173 | duvelisib -0.003 | gandotinib 0.095 | tozasertib -0.02 | doramapimod -0.097 | bafetinib -0.066 | [2] 0.061

TPX2 (UniProt Q9ULW0)
inactive: lapatinib 0.008 | pictilisib 0.032 | crizotinib 0.023 | [1] 0.01 | duvelisib 0.002 | gandotinib 0.04 | tozasertib -0.003 | doramapimod 0.049 | bafetinib -0.023 | [2] -0.011

TUBB6 (UniProt Q9BUF5)
inactive: lapatinib -0.038 | pictilisib -0.015 | crizotinib -0.056 | [1] 0.003 | duvelisib 0.009 | gandotinib -0.009 | tozasertib -0.02 | doramapimod -0.047 | bafetinib -0.023 | [2] -0.018

UBXN6 (UniProt Q9BZV1)
Sequence of UniProt Q9BZV1 (Q9BZV1 whole entry, looked up): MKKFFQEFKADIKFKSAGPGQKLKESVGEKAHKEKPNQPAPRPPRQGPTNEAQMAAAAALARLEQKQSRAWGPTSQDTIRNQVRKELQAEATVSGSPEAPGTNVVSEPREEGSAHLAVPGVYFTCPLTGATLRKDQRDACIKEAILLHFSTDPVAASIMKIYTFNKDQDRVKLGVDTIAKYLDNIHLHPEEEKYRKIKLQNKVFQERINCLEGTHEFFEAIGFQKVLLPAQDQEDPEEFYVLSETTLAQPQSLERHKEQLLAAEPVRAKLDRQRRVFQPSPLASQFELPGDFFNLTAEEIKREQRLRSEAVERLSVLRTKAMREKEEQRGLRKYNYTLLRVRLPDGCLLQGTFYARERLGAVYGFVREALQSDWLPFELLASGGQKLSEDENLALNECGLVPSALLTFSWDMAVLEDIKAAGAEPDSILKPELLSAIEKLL
inactive: lapatinib -0.075 | pictilisib -0.048 | crizotinib 0.004 | [1] -0.014 | duvelisib -0.028 | gandotinib -0.018 | tozasertib 0.008 | doramapimod 0.017 | bafetinib 0.033 | [2] -0.023

TRIM25 (UniProt Q14258)
inactive: lapatinib 0.009 | pictilisib -0.031 | crizotinib 0.1 | [1] 0.031 | duvelisib -0.021 | gandotinib 0 | tozasertib 0.03 | doramapimod -0.036 | bafetinib -0.012 | [2] -0.038

UBAP2L isoform 5 (UniProt Q14157)
inactive: lapatinib -0.022 | pictilisib -0.116 | crizotinib 0.099 | [1] -0.002 | duvelisib -0.047 | gandotinib 0.034 | tozasertib -0.049 | doramapimod -0.121 | bafetinib -0.015 | [2] -0.026

TRIM23 (UniProt P36406)
inactive: lapatinib -0.063 | pictilisib -0.12 | crizotinib -0.003 | [1] -0.235 | duvelisib 0.134 | tozasertib 0.026 | doramapimod 0.01 | bafetinib -0.088 | [2] 0.297
active: gandotinib 0.372

TUBGCP2 isoform 4 (UniProt Q9BSJ2)
Sequence of UniProt Q9BSJ2 (Q9BSJ2 whole entry, looked up): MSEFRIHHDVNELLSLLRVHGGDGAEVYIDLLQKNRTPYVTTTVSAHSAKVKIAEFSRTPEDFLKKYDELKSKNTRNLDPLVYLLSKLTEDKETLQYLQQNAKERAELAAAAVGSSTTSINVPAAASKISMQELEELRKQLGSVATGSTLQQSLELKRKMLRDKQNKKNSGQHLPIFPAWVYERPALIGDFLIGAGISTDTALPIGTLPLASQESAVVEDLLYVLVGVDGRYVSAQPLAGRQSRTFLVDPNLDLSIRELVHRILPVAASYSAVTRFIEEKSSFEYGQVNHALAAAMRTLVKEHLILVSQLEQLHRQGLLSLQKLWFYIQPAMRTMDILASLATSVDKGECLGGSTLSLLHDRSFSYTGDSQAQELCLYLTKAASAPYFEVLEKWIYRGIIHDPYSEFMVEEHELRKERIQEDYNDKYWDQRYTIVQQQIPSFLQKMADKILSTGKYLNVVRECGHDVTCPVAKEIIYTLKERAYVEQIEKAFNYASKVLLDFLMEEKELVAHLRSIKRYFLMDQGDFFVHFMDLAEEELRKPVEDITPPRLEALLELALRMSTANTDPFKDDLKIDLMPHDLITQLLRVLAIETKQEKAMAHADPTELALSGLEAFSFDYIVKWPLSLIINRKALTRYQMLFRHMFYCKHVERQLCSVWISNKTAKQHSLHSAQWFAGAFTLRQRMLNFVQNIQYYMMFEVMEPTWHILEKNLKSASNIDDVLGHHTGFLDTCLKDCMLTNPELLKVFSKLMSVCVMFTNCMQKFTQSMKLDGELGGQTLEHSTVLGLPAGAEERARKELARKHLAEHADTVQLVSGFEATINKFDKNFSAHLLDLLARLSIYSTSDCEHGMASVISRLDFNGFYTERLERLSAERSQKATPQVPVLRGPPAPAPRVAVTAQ
inactive: lapatinib -0.008 | pictilisib -0.029 | crizotinib -0.119 | [1] 0.08 | duvelisib -0.001 | gandotinib -0.087 | tozasertib 0.002 | doramapimod 0.033 | bafetinib 0.002 | [2] 0.009
